# Test results published in the supplement of paper PMC7530171.
# Counter-ions that a name gives are not always drawn. ± gives the standard deviation.
# Test system: THP-1
# Assay: THP-1 cell loss relative to DMSO control; higher = more host cell loss (toxicity); extreme values may be limits of the assay
# Conditions: 10 µM; 4 days; infection: M. tuberculosis H37Rv
# Description: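 OICR kinase inhibitor library screened in duplicate at 10 uM against M. tuberculosis-infected THP-1 macrophages, 4 days at 37 C. THP-1 cell loss (cytotoxicity or loss of adherence) was quantified from Hoechst-stained nuclei counts by high-content imaging and normalised to the 1% DMSO control; 100 = complete loss of host cells.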
row,SMILES,THP-1 cell loss
1,C[C@@H](N)[C@H]1CC[C@H](C(=O)Nc2ccncc2)CC1,15.7 ± 22%
2,O=c1cc(N2CCOCC2)oc2c(-c3ccccc3)cccc12,59.5 ± 13%
3,O=C1NC(=O)c2c1c(-c1ccccc1)cc1[nH]c3ccc(O)cc3c21,77.75 ± 0.7%
4,CC[C@@H]1/C=C(\C)C[C@H](C)C[C@H](OC)[C@H]2O[C@@](O)(C(=O)C(=O)N3CCCC[C@H]3C(=O)O[C@H](/C(C)=C/[C@@H]3CC[C@H](Cl)[C@H](OC)C3)[C@H](C)[C@@H](O)CC1=O)[C@H](C)C[C@@H]2OC [Pimecrolimus],28.5 ± 3%
5,O=c1c(-c2ccc(O)cc2)coc2cc(O)cc(O)c12 [Genistein],4.45 ± 2.2%
6,CN1CCC(COc2cnc(-c3cccc(Cn4nc(-c5cccc(C#N)c5)ccc4=O)c3)nc2)CC1,90.4 ± 14%
7,N#C/C(=C(/N)Sc1ccc(N)cc1)c1ccccc1C(F)(F)F,78.2 ± 4.7%
8,CS(=O)(=O)CCNCc1nc(-c2ccc3ncnc(Nc4ccc(OCc5cccc(F)c5)c(Cl)c4)c3c2)cs1,37.5 ± 15%
9,O=C(NOCC1CC1)c1ccc(F)c(F)c1Nc1ccc(I)cc1Cl,100%
10,Oc1cc(-c2nc(-c3ccccc3)[nH]c2-c2ccncc2)ccc1Cl,100%
11,N#CC(c1ccnc(NCCc2cccnc2)n1)c1nc2ccccc2s1 (stereo unspecified),100%
12,CN(C)CCOc1ccc(-c2nc(-c3ccncc3)c(-c3ccc4c(c3)CC/C4=N\O)[nH]2)cc1,72.3 ± 11%
13,O=S(=O)(Nc1ccccn1)c1ccc(N=Cc2c(O)[nH]c3ccc4ncsc4c23)cc1,100%
14,COc1ccc(-c2cc3nccn3c(Nc3ncccc3C(N)=O)n2)cc1OC [BAY 61-3606 hydrochloride],100%
15,O=C1Cc2c([nH]c3ccc(Br)cc23)-c2ccccc2N1 [Kenpaullone],100%
16,COc1cc2c(Oc3ccc4[nH]c(C)cc4c3F)ncnc2cc1OCCCN1CCCC1 [Cediranib],91.7 ± 12%
17,CCN(CCCOc1ccc2c(Nc3cc(CC(=O)Nc4cccc(F)c4)[nH]n3)ncnc2c1)CCOP(=O)(O)O,7.93 ± 5.5%
18,Cc1ccc(F)c(NC(=O)Nc2ccc(-c3cccc4[nH]nc(N)c34)cc2)c1,84.1 ± 22%

row,SMILES,THP-1 cell loss
1,COc1cc(OC2CCN(C)CC2)ccc1Nc1ncc2c(n1)n(C1CCCC1)c(=O)n2C,87.6 ± 18%
2,CC(C)[C@H](CO)Nc1nc(Nc2cccc(Cl)c2)c2ncn(C(C)C)c2n1 [Purvalanol A],100%
3,O=C(NC(NC(=S)Nc1ccc(F)c([N+](=O)[O-])c1)C(Cl)(Cl)Cl)C(c1ccccc1)c1ccccc1 (stereo unspecified),100%
4,Cc1ccc2c(=O)c3ccccc3n(CCCN)c2c1C,100%
5,Cn1cnc2c(NCc3ccccc3)nc(NCCO)nc21 [Olomoucine],3.14 ± 4.4%
6,COc1ccc(S(=O)(=O)N(C(C)=O)c2ccccc2/C=C/c2cc[n+]([O-])cc2)cc1,51.3 ± 4.4%
7,N#C/C(=C\c1ccc(O)c(O)c1)C(=O)NCc1ccccc1,0.71 ± 1%
8,C[C@@H](Oc1cc(-n2cnc3ccc(CN4CCN(C)CC4)cc32)sc1C(N)=O)c1ccccc1C(F)(F)F,23.7 ± 4.8%
9,COc1cc(O)c2c(c1)/C=C/C[C@H](O)[C@H](O)C(=O)/C=C\C[C@H](C)OC2=O [(5Z)-7-Oxozeaenol],100%
10,CN(C)CCOc1cc(-c2cn[nH]c2)ccc1NC(=O)C1COc2ccccc2O1 (stereo unspecified),0%
11,O=C(Nc1cccc(Nc2ncc(Br)c(NCCc3cnc[nH]3)n2)c1)N1CCCC1,36 ± 15%
12,Nc1ncnc2c1c(-c1cccc(OCc3ccccc3)c1)cn2C1CC(CN2CCC2)C1 (stereo unspecified),18.9 ± 6%
13,COc1ccc(Cl)cc1NC(=O)Nc1cc(C)nc2ccccc12,9.3 ± 13%
14,Clc1ccc(Nc2nnc(Cc3ccncc3)c3ccccc23)cc1 [Vatalanib dihydrochloride],39.2 ± 3.4%
15,Cc1[nH]c(/C=C2\C(=O)Nc3cc(-c4ccccc4)ccc32)c(C)c1CCC(=O)O,6.62 ± 9.4%
16,Oc1ccc(Nc2nc(-c3ccc(Cl)cc3)cs2)cc1 [2-(p-Hydroxyanilino)-4-(p-chlorophenyl) thiazole],100%
17,c1cc(OCCN2CCCCC2)cc(-c2n[nH]c3ccc(-c4nnc[nH]4)cc23)c1,3.37 ± 4.8%
18,COc1cc(C[C@H]2C(=O)OC[C@@H]2Cc2ccc(OC)c(OC)c2)ccc1O [Arctigenin],35 ± 18%
